SW480 rereplic = A quantitative high throughput screen for small molecules that induce DNA re-replication in SW480 colon adenocarcinoma cells | AID 624297, 2012 | 340,000 compounds, 1.8% hits | SW480 DNA re-replication, Hoechst DNA content imaging, 48 h | Potency, µM (top dose mostly 46.1 µM), actives largely listed as activators; also: nearly all actives have a fitted effect of over 55% in size
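Image-based read-out: total Hoechst fluorescence of nuclei (405 nm excitation, 500-530 nm emission), with hits raising the fraction of high-intensity nuclei. SW480 colon cells incubated 48 hr with compounds at 37 C.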
MCF10A rerep = A quantitative high throughput screen for small molecules that induce DNA re-replication in MCF 10a normal breast cells | 350,000 compounds, 2.9% hits | MCF 10A DNA re-replication, Hoechst nuclear intensity, 48 h | AID 624296, 2012 | Potency, µM (doses to about 46.1 µM), usual class: activators; also: nearly all actives have a fitted effect of over 50% in size
PINK1 modulator = A Quantitative High throughput Screen to Identify Chemical Modulators of PINK1 Expression. 410,000 compounds, 0.2% hits. PINK1 immunofluorescence, high-content cytometry, 24 h. Potency, µM (doses to about 76.6 µM), usual class: activators. AID 624263, 2012; active = well fitted activation curve with a large enough effect; inconclusive = small, poorly fitted or top-dose-only effect; cell line not stated here; also: nearly all actives have a fitted effect of over 65% in size
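Readout is PINK1 immunofluorescence, quantified alongside mitochondrial, cell and nuclear markers by laser-scanning microplate cytometry. Cells from a stable line were exposed to compound titrations (5 concentrations) for 24 hours, with CCCP controls.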
KB-3-1 cytotox = qHTS assay for MDR1-selective chemotherapeutics: Primary screen using the parental adenocarcinoma cell KB-3-1. KB-3-1 viability, CellTiter-Glo ATP luminescence, 72 h. Potency, µM (titrated, usually from 46.1 µM), actives largely listed as cytotoxic. 400,000 compounds, 1.4% hits; also: nearly all actives have a fitted effect of over 60% in size
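Cytotoxicity measured as CellTiter-Glo luminescence after 72 h at 37 C. Compound titrations were pinned onto drug-naive KB-3-1 parental adenocarcinoma cells grown in DMEM with 10% FBS, and normalized data fitted to concentration-response curves.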
KB-V1 MDR tox = qHTS assay for MDR1-selective chemotherapeutics: Primary screen using the drug-selected MDR subline cells KB-V1. KB-V1 MDR cells viability, CellTiter-Glo, 72 h. Potency, µM (top dose mostly 46.1 µM), usual class: cytotoxic. 400,000 compounds, 3.4% hits. AID 1347076, 2019; also: nearly all actives have a fitted effect of over 60% in size
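Luminescent ATP read-out (CellTiter-Glo, 10 min) measures survival of drug-selected KB-V1 MDR cells after 72 h, 37 degrees C compound exposure. Medium: phenol-red-free DMEM, 10% FBS. Values from fitted concentration-response curves.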
A number is an active result; - = inactive; ? = inconclusive; . = no result given; ! = a repeat was not active; [ ] = remark or other dose. The list is not random: actives were taken first. Their share in the collection is about 6.7%. Unless noted, calls follow the shape of the dose curve; as a rule, active = well fitted curve in the direction sought with a large enough effect; inconclusive = small, poorly fitted or top-dose-only effect, or another doubt; inactive = no such curve, though single readings can be large; an effect the other way counts as inactive or inconclusive.

SMILES | SW480 rereplic | MCF10A rerep | PINK1 modulator | KB-3-1 cytotox | KB-V1 MDR tox
CC(C)(C)c1ccc(N/N=C(\C#N)S(=O)(=O)C(C)(C)C)cc1 | - | - | 39.8µM | ? | ?
Cc1ccc2nc(SCC(=O)c3c[nH]c4ccccc34)[nH]c2c1 | - | ? | - | - | -
CCCCn1c(-c2ccc(Br)cc2F)nc2c1c(=O)[nH]c(=O)n2CC(C)C | - | 18.4µM | - | - | -
CN1C2CCC1/C(=C\c1ccccc1)C(=O)/C2=C\c1ccccc1 | ? | ? | - | 7.31µM | -
O=C1[C@@H]2Cc3c([nH]c4ccccc34)CN2C(=O)CN1CCCCCO | - | - | - | - | ?
Cc1ccc(C(C)C)cc1OCCCCN1CCCC1 | - | ? | - | - | 21µM
COc1ccccc1NC(=S)N1CCN(Cc2ccccc2)CC1 | - | - | - | ? | 15µM
CC(=O)Nc1ccc(C(=O)OCC(=O)N(Cc2ccccc2)C(C)(C)C)cc1 | - | - | - | - | 15µM
c1ccc(-c2nnc3sc(-c4ccncc4)nn23)cc1 | - | - | - | - | -
CCOc1ccc(NC(=O)CN(C)C(=O)c2cn(-c3ccc(C)cc3)nc2-c2cccc(OC)c2)cc1OCC | - | ? | - | - | 5.8µM
COCCNC(=O)NC12CC3CC(CC(C3)C1)C2 | - | - | - | - | -
Cc1cnc(C)c(-c2ccc(F)c3c2OC(CNC(=O)/C=C/c2cccs2)C3)n1 (configuration not stated) | . | . | - | . | .
CC1CCN(CC(CS(=O)(=O)c2ccc([N+](=O)[O-])cc2)N2CCC(C)CC2)CC1 (configuration not stated) | 2.9µM | 1.8µM | - | 5.2µM | ?
Cc1ccnc(NC(=O)N2CCN(c3cccc(C(F)(F)F)c3)CC2)c1 | . | . | . | - | ?
CCOc1cc(N2CCOCC2)c(OCC)cc1NC(=O)c1cccc(S(=O)(=O)N2CC(C)OC(C)C2)c1 (configuration not stated) | . | . | - | - | -
O=C(Cc1c(Cl)cccc1Cl)NCCc1ccc(Cl)cc1 | - | - | - | - | -
CC(C)N(C(=O)[C@H]1C[C@H](CC(=O)NCCN2CCOCC2)C(=O)N2CCc3c([nH]c4cc(-c5ccco5)ccc34)[C@]12C)C(C)C | 16.4µM | - | - | - | -
O=C(NCc1cccs1)C1CC(c2ccc(Cl)c(Cl)c2)=NO1 (configuration not stated) | - | 2.31µM | - | - | -
COc1ccccc1CCC(=O)Nc1ccc2c(c1)c(=O)n(C)n2-c1cccs1 | . | . | - | 3.26µM | -
Cc1nc2cc(OCc3cc(C(=O)NC(C)c4cnn(C)c4)no3)ccc2s1 (configuration not stated) | - | - | - | - | 10.3µM
NCCCNc1ncnc2ccc(-c3ccc4c(c3)OCO4)cc12 | . | . | . | ? | -
Cn1nnnc1SCc1csc(Nc2ccccc2)n1 | - | - | - | - | -
Nc1ccc(N2CCN(c3ncc(C(F)(F)F)cc3Cl)CC2)c(C(F)(F)F)c1 | . | . | - | ? | ?
CCOC(=O)C1=C(CSc2nc3ccccc3s2)NC(=O)NC1c1cc(C)ccc1C (configuration not stated) | 18µM | ? | . | - | -
COc1ccc(CCNC(=O)c2c(O)nc3c(C)cccn3c2=O)cc1OC | . | . | - | - | 6.5µM
SMILES | SW480 rereplic | MCF10A rerep | PINK1 modulator | KB-3-1 cytotox | KB-V1 MDR tox
COc1ccc(-c2cc3nc(NCc4ccc(C)cc4C)n(C)c(=O)c3s2)cc1OC | . | . | - | 15µM | 2.6µM
c1ccc(CN2CCC(N3CCC(N4CCCCCC4)CC3)CC2)cc1 | ? | ? | - | - | -
COCCCn1c(=N)c(C(=O)NC2CCCC2)cc2c(=O)n3cc(C)ccc3nc21 | . | . | - | ? | ?
COc1cc(/C=C2/SC(=Nc3ccc(O)cc3)NC2=O)cc(OC)c1O | 20.6µM | ? | - | ? | -
O=C(N/N=C/C(Br)=C\c1ccccc1)c1n[nH]c2c1CCC2 | 0.517µM | ? | ? | - | ?
N#C/C(=C\c1cccc(O)c1)c1nc2ccccc2o1 | - | ? | - | - | -
O=C(CSc1nc(Cc2ccccc2)nc2ccccc12)Nc1nc2c(s1)CCCC2 | 21µM | 23µM | - | - | ?
